# Screens (PubChem BioAssay)
# ATXN viability: reduces viability in counter-screen for ATXN expression inhibitors. 400,000 tested, 0.49% active. S2 cells (HEK-293 line with an ATXN2-luciferase reporter) viability, CellTiter-Fluor protease fluorescence, 24 h. AID 651635. Potency, µM (doses to about 56.7 µM), usual class: cytotoxic; also: nearly all actives have a fitted effect of over 40% in size
# TGFb SMAD3 inh: TGF-b pathway inhibition; HepG2 CAGA-GFP TGF-b/SMAD3 reporter, GFP fluorescence, 18 h; TGF-beta stimulated, 500 pg/mL final; Potency, µM (titrated, usually from 46.1 µM), for the others: at the top dose activity, negative = inhibition, most hits filed as inhibitors; 410,000 tested, 1.2% active; AID 588855; also: % is scaled to controls: 0 for no effect and ±100 for the full control effect; nearly all actives have a fitted effect of over 65% in size
#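 HEPG2 CAGA-GFP reporter cells (1000/well, DMEM with 1% FBS) received compounds, then recombinant TGF-beta at 500 pg/mL final for 18 hours at 37 degrees C. Per-cell GFP summed per well was normalised to unstimulated and stimulated DMSO controls before curve fitting.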
# ATXN2 expr inh: reduces ATXN2 reporter expression in HEK-293 cells; HEK-293 ATXN2-luciferase reporter, luminescence, 24 h; Potency, µM (series often up to 57 µM), without a hit: top-dose activity change, negative = inhibition, most hits filed as inhibitors; 360,000 tested, 0.72% active; AID 1745845; also: % is scaled to controls: 0 for no effect and ±100 for the full control effect; nearly all actives have a fitted effect of over 55% in size
#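 ATXN2-luciferase reporter cells (luciferase flanked by upstream and downstream ATXN2 gene portions) were treated 24 h at 37 °C with compounds at up to 57 uM. SteadyGlo luminescence gave expression; GF-AFC fluorescence gave viability.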
# HepG2 viability: kills HepG2 cells in TGF-b inhibitor counter-screen | Potency, µM (titrated, usually from 46.1 µM), for the others: top-dose activity change, negative = cytotoxicity, hits mostly cytotoxic | 410,000 tested, 0.76% active | HepG2 CAGA-GFP viability, ATP luminescence, 18 h
#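 CellTiter-Glo luminescence gave cytotoxicity after 18 hours at 37 degrees C. The cells were HepG2 CAGA-GFP in 1% FBS DMEM, stimulated with 500 pg/mL TGF-beta after compound addition. %Activity was normalised to no-cell wells (complete cell-killing) and DMSO (no toxicity), and curves were fitted and classified.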
# The depositor's hits bear a star; i = inactive; ? = inconclusive; . = not tested or not shown; ! = not confirmed by another sample. An excerpt weighted towards active compounds, which were near 2.3% of everything screened. Calls follow the shape of the dose curve; as a rule, active = well fitted curve in the direction sought with a large enough effect; inconclusive = small, poorly fitted or top-dose-only effect, or another doubt; inactive = no such curve, though single readings can be large; an effect the other way counts as inactive or inconclusive. Potency is read from the fitted curve at half-maximal effect.
SMILES,ATXN viability,TGFb SMAD3 inh,ATXN2 expr inh,HepG2 viability
O=C(N/N=C/c1ccc([N+](=O)[O-])o1)c1ccc2c(c1)OCO2,i,16µM*,10µM*,11µM*
CCn1c(C(=O)N2CCC(C(=O)N3CCN(c4cc(C)ccc4C)CC3)CC2)cc2sccc21,.,?,.,-21%
CC[C@@H](C(=O)[C@@H](C)[C@@H](O)[C@H](C)CCc1ccc(C)c(O)c1C(=O)O)[C@H]1O[C@](CC)([C@H]2CC[C@](O)(CC)[C@H](C)O2)C[C@@H]1C,13µM*,10µM*,20µM*,-101%
CCOC(=O)CN1CCCC1=O,i,.,12%,.
O=C1NC(=S)S/C1=C\C=C\c1ccc([N+](=O)[O-])o1,8.9µM*,2.2µM*,?,-105%
Cn1nnnc1Sc1ncnc2scc(-c3ccc(Cl)cc3)c12,11µM*,?,14µM*,-101%
Cc1ccc(/C=C/C(=O)N2CCN(S(=O)(=O)c3c(C)c(C)cc(C)c3C)CC2)o1,i,?,3%,-44%
O=C(C[n+]1cccc(Br)c1)c1cc(Cl)ccc1Cl,.,-7%,.,-13%
CCOC(=O)c1cc(OCc2csc(-c3ccccc3)n2)cc(C(=O)OCC)c1,.,3%,.,-4%
CC(C)N(C(=O)[C@H]1CC(CC(=O)NCc2cccc(C(F)(F)F)c2)C(=O)N2CCc3c([nH]c4ccccc34)[C@]12C)C(C)C (stereo partly drawn),.,13µM*,?,-92%
COC1=CC(=O)C(OC)=C(OC)C1=O,25µM*,?,?,-112%
C=CC[n+]1ccnc2ccccc21,.,?,.,1%
COCc1cc(=O)n2[nH]c(C)c(-c3ccc(Cl)cc3)c2n1,i,-11%,.,14µM*
CN=C(NC)NCc1ccccc1,i,.,.,.
CCn1c(-c2ccccc2F)nc2cc(NC(C)=O)cc(C(=O)N(C)Cc3ccccn3)c21,i,.,.,.
Cc1ccc(C(C)C)c(OCC(O)CN2CCN(c3ccccc3F)CC2)c1 (stereo not drawn),.,16µM*,.,-54%
CC(=O)N/N=C/c1ccc([N+](=O)[O-])o1,i,.,-9%,.
O=S1(=O)C2CC3C=CC2(CN1Cc1ccccc1)O3 (stereo not drawn),.,0%,.,-1%
NC1CCC(Nc2nc(Nc3ccc(C(=O)N4CCCCC4)cc3)c3ncn(-c4cccc(F)c4)c3n2)CC1 (stereo not drawn),.,.,32%,.
COc1ccc(C2=NN(C(=O)/C=C/c3ccccc3)C(c3ccccc3)C2)c(OC(C)=O)c1 (stereo not drawn),i,-3%,-20%,0%
COc1cc(-c2cc(C)c3c(OC)ccc(OC)c3n2)cc2c1OCCN(Cc1cn(C)nc1C)C2,i,.,.,.
CC1CN(C(=O)N2CCC(C(=O)NCCCc3ccccc3)CC2)c2cc(Cl)ccc2O1 (stereo not drawn),.,14µM*,.,-21%
CCOc1c(Br)cc(CNC2CCCCCCC2)cc1OC,?,?,.,11µM*
COc1cccc(Nc2nc3cc(C)ccc3nc2NS(=O)(=O)c2ccc(Cl)cc2)c1,?,7.9µM*,-2%,-36%
CC(C)OP(=O)(CP(=O)(OC(C)C)OC(C)C)OC(C)C,i,.,3%,.
SMILES,ATXN viability,TGFb SMAD3 inh,ATXN2 expr inh,HepG2 viability
CC(=O)Nc1cc(-c2cccc(C(=O)NCCN(C)C)c2)cn2c(-c3ccccc3)cnc12,i,68%,?,-34%
CC(=O)C1=C(c2ccc(Cl)c(Cl)c2)N(C(C)=O)n2c(C)nnc2S1,?,?,28µM*,7.9µM*
CC(C)(C)c1ccc(S(=O)(=O)N2CCN(c3nc(-c4ccccc4)nc4ccccc34)CC2)cc1,.,0%,.,-13%
CC1CCC(C(C)C)C(OC(=O)Cn2c(-c3ccccc3)[n+](C)c3ccccc32)C1 (stereo not drawn),?,5.6µM*!,?,-53%
CC/C(=N/NC(=O)c1ccc2c(c1)OCO2)c1ccccc1O,?,2.5µM*,.,-39%
Cc1ccc(-n2ncc(Br)c(Br)c2=O)cc1,21µM*,3.2µM*,?,-110%
CC(C)CN(C[C@H](O)[C@H](Cc1ccccc1)NC(=O)O[C@H]1CCOC1)S(=O)(=O)c1ccc(N)cc1,.,.,-3%,.
CN(C(=O)CSc1cc(C(=O)c2nccn2C)c2ccccc2n1)c1ccccc1,?,14µM*,-5%,-24%
Oc1c(Br)cc(Br)cc1/C=N/Nc1ccc(Cl)nn1,?,-5%,2.8µM*,-18%
